Experimental data published in PubChem BioAssay.
Active and inactive are the calls of the source. Unless noted, the rule behind the calls is not given here.

What was measured:
[1] = A549 cell viability effects, profiling panel, calcein-AM fluorescence, 48 h, basal (AID 1162); details: higher = more signal; note: test concentration not given here
[2] = adipocyte viability effects, profiling panel, cell-based, 3T3-L1 adipocytes, calcein-AM fluorescence, 48 h, basal (AID 1163); details: 3T3-L1 adipocytes viability, higher = more signal; note: test concentration not given here
[3] = HepG2 cell viability effects, profiling panel, calcein-AM fluorescence, 48 h, basal (AID 1164); details: higher = more signal; note: test concentration not given here
[4] = MM1S cell viability effects, profiling panel, calcein-AM fluorescence, 48 h, basal (AID 1165); details: higher = more signal;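 note: viability of MM1S multiple myeloma cells under basal unstimulated conditions; test concentration not given here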
[5] = basal RPMI8226 viability, no added stimulus, profiling panel, cell-based, calcein-AM fluorescence, 48 h, PK04 Diversity Set (AID 1166); details: RPMI8226 myeloma viability, higher = more signal;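 note: cells grown under basal conditions without added stimulus; test concentration not given here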
[6] = basal HepG2 mitochondrial membrane potential changes, profiling panel, cell-based, JC-1 fluorescence, 24 h, 100 nL compound (AID 1167); details: higher = more signal; note: test concentration not given here
[7] = basal 3T3-L1 adipocyte mitochondrial potential changes, profiling panel, cell-based, JC-1 fluorescence, 3T3-L1 adipocytes, 24 h, 100 nL compound (AID 1168); details: JC-1 mitochondrial fluorescence, higher = more signal, called active from +8 up or from −8 down; note: test concentration not given here
[8] = basal RPMI8226 mitochondrial membrane potential changes, profiling panel, cell-based, JC-1 fluorescence, 24 h, 100 nL compound (AID 1169); details: RPMI8226 myeloma, JC-1 mitochondrial potential fluorescence, higher = more signal; note: test concentration not given here
[9] = basal MM1S mitochondrial membrane potential changes, profiling panel, cell-based, JC-1 fluorescence, 24 h, 100 nL compound (AID 1170); details: higher = more signal; note: test concentration not given here
[10] = A549 lung cancer cell viability effects, profiling panel, resazurin fluorescence, 24 h, PK04 Diversity Set (AID 1171); details: higher = more signal, called active from +8 up or from −8 down; note: test concentration not given here
[11] = HepG2 liver cancer cell viability effects, profiling panel, resazurin fluorescence, 24 h, PK04 Diversity Set (AID 1172); details: higher = more signal; note: test concentration not given here
[12] = basal S. cerevisiae growth modulation, no modifier, primary screen, OD600, strain BY4716, 24 h, basal condition (AID 1173); details: OD600, 24 h, higher = more signal, called active from +8 up or from −8 down
[13] = MM1S myeloma cell viability, profiling panel, resazurin fluorescence, basal, 24 h, PK04 Diversity Set (AID 1174); details: higher = more signal, called active from +8 up or from −8 down;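 note: MM1S multiple myeloma cell line; test concentration not given here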
[14] = biological target: Dihydroorotate dehydrogenase (quinone), mitochondrial (Plasmodium falciparum (isolate 3D7)) (UniProt Q08210); assay: PfDHODH enzyme inhibitors, primary screen, biochemical, C-terminal His tag, absorbance 600 nm (AID 1175); details: DCIP absorbance 600 nm, higher = more signal, called active from +8 up or from −8 down;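 note: recombinant parasite enzyme with a five histidine tag at its C terminus; test concentration not given here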
Sequence of Dihydroorotate dehydrogenase (quinone), mitochondrial (Plasmodium falciparum (isolate 3D7)) (Q08210 whole entry, looked up): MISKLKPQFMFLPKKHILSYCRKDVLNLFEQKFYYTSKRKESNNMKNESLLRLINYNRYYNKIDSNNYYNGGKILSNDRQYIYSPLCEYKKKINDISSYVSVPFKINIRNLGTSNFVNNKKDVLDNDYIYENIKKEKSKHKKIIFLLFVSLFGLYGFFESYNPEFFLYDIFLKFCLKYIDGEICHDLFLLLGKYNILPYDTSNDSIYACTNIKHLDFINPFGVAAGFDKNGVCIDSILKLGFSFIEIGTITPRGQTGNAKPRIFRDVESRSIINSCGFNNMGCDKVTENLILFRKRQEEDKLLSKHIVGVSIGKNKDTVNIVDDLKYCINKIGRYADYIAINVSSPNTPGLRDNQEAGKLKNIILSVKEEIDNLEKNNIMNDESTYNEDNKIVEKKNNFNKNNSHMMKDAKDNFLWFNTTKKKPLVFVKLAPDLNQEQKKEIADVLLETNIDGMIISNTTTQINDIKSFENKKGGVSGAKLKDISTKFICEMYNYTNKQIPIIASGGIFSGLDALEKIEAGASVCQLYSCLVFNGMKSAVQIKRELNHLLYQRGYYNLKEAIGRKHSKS

[15] = P. aeruginosa biofilm formation inhibitors, primary screen, strain PAO1, LB-PBS medium, absorbance 600 nm (AID 1176); note: test concentration not given here; details: P. aeruginosa PAO1 growth/biofilm, A600, 12 h; higher = more signal
[16] = S. cerevisiae RM11-1a growth modifiers, primary screen, strain RM11-1a, OD600, basal, 24 h (AID 1177); details: OD600, 24 h, higher = more signal, called active from +8 up or from −8 down;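 note: cultures grown under basal conditions with no added stressor; test concentration not given here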
[17] = E. coli acrAB mutant growth effects, primary screen, E. coli filamentation inducers, strain DRC39, OD650, 24 h (AID 1178); details: higher = more signal, called active from +8 up or from −8 down;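 note: growth measured as culture turbidity by optical density at 650 nm; test concentration not given here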
[18] = E. coli acrAB mutant growth effects, primary screen, E. coli filamentation inducers, strain DRC39, OD650, 48 h (AID 1179);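 note: screen aims at cell division blockers that make cells filament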; details: E. coli DRC39 delta-acrAB growth, higher = more signal, called active from +8 up or from −8 down
[19] = RPMI8226 myeloma cell viability, profiling panel, resazurin fluorescence, basal, 24 h, PK04 Diversity Set (AID 1180); details: higher = more signal;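 note: RPMI8826 multiple myeloma cell line at 5000 cells per well; test concentration not given here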
[20] = biological target: E3 ubiquitin-protein ligase XIAP (Homo sapiens) (UniProt P98170); assay: XIAP binders, primary screen, biophysical, small-molecule microarray, fluorescence 635 nm (AID 1181); details: small-molecule microarray binding, higher = more signal;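 note: score merges 667 nm emission and signal to noise over triplicate slides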
Sequence of E3 ubiquitin-protein ligase XIAP (Homo sapiens) (P98170 whole entry, looked up): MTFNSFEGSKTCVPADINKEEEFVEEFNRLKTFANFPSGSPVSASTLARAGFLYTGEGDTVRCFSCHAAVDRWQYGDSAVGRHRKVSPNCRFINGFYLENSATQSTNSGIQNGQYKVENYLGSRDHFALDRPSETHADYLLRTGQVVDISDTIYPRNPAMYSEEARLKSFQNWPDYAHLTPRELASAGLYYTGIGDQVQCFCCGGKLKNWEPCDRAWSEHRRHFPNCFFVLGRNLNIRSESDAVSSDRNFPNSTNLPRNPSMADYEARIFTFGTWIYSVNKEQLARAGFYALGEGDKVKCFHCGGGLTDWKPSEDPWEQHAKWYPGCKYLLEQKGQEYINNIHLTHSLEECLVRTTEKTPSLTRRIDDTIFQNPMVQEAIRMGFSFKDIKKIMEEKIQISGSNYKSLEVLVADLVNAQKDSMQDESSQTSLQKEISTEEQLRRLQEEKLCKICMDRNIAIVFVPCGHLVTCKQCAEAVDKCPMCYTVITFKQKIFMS

Compound | z-score [1] | z-score [2] | z-score [3] | z-score [4] | z-score [5] | z-score [6] | z-score [7] | z-score [8] | z-score [9] | z-score [10] | z-score [11] | z-score [12] | z-score [13] | composite z-score [14] | z-score [15] | z-score [16] | z-score [17] | z-score [18] | z-score [19] | composite z-score [20]
COc1ccc(C#Cc2ccc3c(c2)[C@]2(C(=O)N3)[C@H](c3ccc(OCCO)cc3)N3[C@H](c4ccccc4)[C@H](c4ccccc4)OC(=O)[C@H]3[C@@H]2C(=O)N2CCc3cc(OC)c(OC)cc3C2)cc1 | 0.0926 | 0.485 | 0.477 | -1.25 | 0.343 | 0.37 | 3.73 (inactive) | -1.23 | -1.49 | -0.0906 (inactive) | 0.36 | 2.06 (inactive) | -0.224 (inactive) | -1.84 (inactive) | 2.68 (inactive) | 2.33 (inactive) | -0.479 (inactive) | -0.324 (inactive) | 0.0844 | 0.107
O=C1N[C@@H](Cc2ccccc2)C(=O)N2[C@@H]1C[C@@H](C(=O)O)[C@H]2c1ccc(O)cc1 | -0.178 | 0.699 | -0.361 | -3.36 | 0.293 | 0.873 | 0.649 (inactive) | 0.201 | -0.75 | -0.182 (inactive) | -0.425 | -1.14 (inactive) | 0.746 (inactive) | -0.708 (inactive) | -0.13 (inactive) | -0.319 (inactive) | -0.143 (inactive) | -0.803 (inactive) | 0.0674 | 0.0518
CCOC(=O)C[C@H]1[C@H](OC(=O)c2cc3ccccc3oc2=O)[C@@H](NC(=O)c2ccc3ccccc3c2)c2cc(OCCCO)ccc2N1C(=O)Cc1ccc(OC)cc1 | -0.103 | 0.528 | -0.425 | 0.226 | 0.0557 | -0.527 | 0.06 (inactive) | -0.229 | 0.0571 | 0.379 (inactive) | 0.98 | -0.399 (inactive) | -0.0697 (inactive) | 0.0533 (inactive) | -0.304 (inactive) | 0.0085 (inactive) | 0.406 (inactive) | -0.224 (inactive) | -0.137 | -0.169
[N-]=[N+]=NCc1ccccc1C[C@@]1(C(=O)N2CCCCC2)N=C(c2ccc(OCCCO)cc2)O[C@@H]1c1ccccc1CN=[N+]=[N-] | -0.683 | -0.819 | 0.036 | -1.39 | -3.57 | -0.357 | -0.639 (inactive) | -1.17 | -1.64 | 0.742 (inactive) | -0.539 | 0.069 (inactive) | -1.27 (inactive) | 0.669 (inactive) | 1.87 (inactive) | 1.61 (inactive) | 0.191 (inactive) | 0.594 (inactive) | -0.911 | -0.117
CC(C)CNC(=O)[C@@]1(C)c2ccccc2C(=O)N(Cc2cc(C(F)(F)F)cc(C(F)(F)F)c2)[C@H]1c1ccc(CO)cc1 | 0.18 | -0.698 | 1.2 | -0.236 | 0.208 | 2.16 | 0.103 (inactive) | 0.465 | -0.939 | -0.428 (inactive) | -0.402 | 0.145 (inactive) | -0.47 (inactive) | 0.24 (inactive) | -0.0933 (inactive) | -0.46 (inactive) | 0.162 (inactive) | 0.644 (inactive) | 0.364 | -0.206
COc1ccc(CCNC(=O)[C@@]2(Cc3ccccc3I)c3ccccc3C(=O)N(Cc3ccccc3Cl)[C@H]2c2ccc(CO)cc2)cc1 | -0.613 | -0.073 | -0.63 | -3.36 | -1.92 | 0.962 | 0.119 (inactive) | -0.0808 | -0.413 | 0.109 (inactive) | -0.0135 | -0.564 (inactive) | 0.0755 (inactive) | -0.902 (inactive) | 0.751 (inactive) | -0.377 (inactive) | -0.432 (inactive) | -0.638 (inactive) | -0.978 | 0.262
CCOC(=O)C=Cc1ccccc1O | -0.759 | 0.234 | -0.944 | 0.226 | -0.529 | -0.503 | -0.35 (inactive) | -0.986 | -1.64 | 0.0931 (inactive) | -0.193 | -9.29 (active) | -0.056 (inactive) | -0.576 (inactive) | 0.0236 (inactive) | -8.46 (active) | -0.0367 (inactive) | -0.276 (inactive) | -0.234 | 0.125
CCCCCCCCCCC(O)C1C=CC2C(=O)N(C)C(=O)C2N1Nc1cc(OC)c(OC)c(OC)c1 (stereo not given) | -2.12 | -0.555 | -3.26 | -3.8 | -4.07 | -0.993 | 0.485 (inactive) | -0.913 | -2.12 | -1.38 (inactive) | -2.36 | -1.36 (inactive) | -3.17 (inactive) | -1.3 (inactive) | 0.971 (inactive) | 0.439 (inactive) | -0.875 (inactive) | -1.12 (inactive) | -3.54 | -0.182
